Data: PubChem BioAssay

Test: binders of probe aHhip on microarray, primary screen, stem cell growth factor project, biochemical, small-molecule microarray, fluorescence 635/667 (AID 1087);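 note: score merges spot fluorescence at 667nm with spot signal to noise ratio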
Settings: higher = more signal

Row | Structure (SMILES) | composite z-score
1 | COC(=O)C(CC#Cc1ccc2c(c1)[C@]1(C(=O)N2)[C@H](C(=O)N2CCN(c3ncccn3)CC2)[C@H]2C(=O)O[C@H](c3ccccc3)[C@H](c3ccccc3)N2[C@@H]1c1ccc(OCCO)cc1)C(=O)OC | -0.0296
2 | COCCOC(=O)N1C(=O)[C@@]2(c3cc(C#CC4=CCCCC4)ccc31)[C@H](c1ccccc1OCCO)N1[C@H](c3ccccc3)[C@H](c3ccccc3)OC(=O)[C@H]1[C@@H]2C(=O)N1CCCCCCC1 | -0.972
3 | CCOC(=O)C[C@H]1[C@H](OC(=O)c2ccc(C(=O)c3ccccc3)cc2)[C@@H](NC(=O)Cc2ccc(OC)cc2)c2cc(OCCCO)ccc2N1C(=O)c1ccccc1 | -0.0994
4 | C=CC[C@@]1(C(=O)N2CCOCC2)N=C(c2ccc(OCCCO)cc2)O[C@@H]1c1ccccc1CN=[N+]=[N-] | 0.0722
5 | NC(=O)NCC#Cc1ccc2c(c1)[C@]1(C(=O)N2)[C@H](C(=O)NC[C@H](O)c2ccccc2)[C@H]2C(=O)O[C@H](c3ccccc3)[C@H](c3ccccc3)N2[C@@H]1c1ccc(OCCO)cc1 | -0.131
6 | C=C(COC)/C(=C/C[C@H](OC(=O)c1ccncc1)c1ccccc1OCCO)c1cnc2ccccc2c1 | -0.242
7 | [N-]=[N+]=Nc1ccccc1C[C@]1(C(N)=O)N=C(c2ccc(OCCCO)cc2)O[C@H]1c1ccccc1N=[N+]=[N-] | -0.0237
8 | CN1C(=O)C2C=CC(C(O)c3ccccn3)N(N(c3ccccc3)c3ccccc3)C2C1=O (centres undefined) | 0.245
9 | NCCCCCCNC(=O)[C@@H]1C[C@@H]2C(=O)N[C@@H](CCCCN)C(=O)N2[C@@H]1c1cccc(OCCO)c1 | 0.704
10 | O=C1N(Cc2ccccc2)c2ccccc2[C@@H]2OC(c3ccc(OCCCO)cc3)=N[C@]12Cc1ccccc1 | 0.113
11 | CCCCCCCCCCC(O)C1C=CC2C(=O)N(C)C(=O)C2N1NC(=O)OC(C)(C)C (centres undefined) | -0.212
12 | OCCCC1=CC(c2ccc(CN3CCCC3)cc2)N(Cc2sc3ccccc3c2Cl)CC1 (centres undefined) | 0.535
13 | [N-]=[N+]=Nc1ccccc1[C@@H]1OC(c2ccc(OCCCO)cc2)=N[C@]1(Cc1ccccc1)C(=O)NCC(O)CO (some centres undefined) | 0.28
14 | C=CCC(OC(C)=O)[C@@H]1[C@@H](N(Cc2cc3ccccc3o2)C(=O)c2ccc(-c3ccccc3)cc2)c2cc(OCCCO)ccc2N1C(=O)c1ccc2ccccc2c1 (some centres undefined) | -0.214
15 | Cc1cc(C)c(C(O)C2C=CC3C(=O)N(c4ccccc4)C(=O)C3N2Nc2ccc(C(C)C)cc2)c(C)c1 (centres undefined) | 0.128
16 | COc1cc(OC)c(C(O)C2C=CC3C(=O)N(c4ccccc4)C(=O)C3N2Nc2ccccc2)cc1Br (centres undefined) | 0.0139
17 | CO[C@H]1O[C@H](CO)[C@@H](OC(=O)Nc2ccccc2-c2ccccc2)[C@H](OC(=O)Nc2ccc3c(c2)OCO3)[C@H]1OC(=O)Nc1ccc2c(c1)OCO2 | -0.0618
18 | CC1CC/C=C\[C@H]2OC34C=CCN(c5ccc(Cl)cc5)C(=O)[C@H]3N(CCCCCO)C(=O)[C@]4(C)C2C(=O)O1 (some centres undefined) | -0.0994
19 | CC(C)N1C(=O)c2ccccc2[C@@H](C(=O)NC2CC2)[C@@H]1c1ccc(CO)cc1 | -0.189
20 | COCCCNC(=O)[C@@]1(Cc2ccccc2CN=[N+]=[N-])N=C(c2ccc(OCCCO)cc2)O[C@H]1c1ccccc1 | 0.28
21 | COc1ccc([Si](C)(C)[C@@H]2[C@@H](CCO)O[C@]3(C(=O)N(Cc4ccc(N5CCCCC5=O)cc4)c4ccccc43)[C@H]2C)cc1 | 0.0373
22 | C=C(/C(=C/C[C@@H](OC(C)=O)c1cccc(OCCO)c1)c1cc(C(=O)OC)ccc1OC)C(C)C | 0.0373
23 | C=C(COC)C(=O)CC[C@@H](OC(=O)c1cccnc1)c1ccc(OCCO)cc1 | -0.0237
24 | CN(C)c1ccc(C(O)C2C=CC3C(=O)N(c4ccccc4)C(=O)C3N2Nc2ccc([N+](=O)[O-])cc2)cc1 (centres undefined) | 0.0373
25 | C=C[C@@H](COC(C)=O)N(C(=O)OC(C)(C)C)S(=O)(=O)c1ccc(Br)cc1 | 0.157
26 | CCCC[C@@H](O)C1=C(COc2ccccc2)C[C@H]2C(=O)N(C)C(=O)[C@H]2[C@H]1CO | -0.261
27 | COC(=O)c1ccc([C@H](NC(=O)c2ccco2)[C@]2(C)C[C@H]2C2CCCCC2)cc1 | 2.5
28 | COc1ccc(CN(C2=CC[C@@]3(C(N)=O)C(=O)C(Cl)=C(Cl)C(=O)[C@@]3(C#N)C2)S(=O)(=O)c2ccc(Br)cc2)cc1 | 0.0176
29 | COC(=O)c1cn(C[C@@H](Cc2ccccc2)NC(=O)N[C@H](CO)CCc2oc(C(C)=O)c(C(=O)OC)c2C(=O)OC)nn1 | 0.0274
